CRFBP-R2 block: antagonists of CRF-BP/CRF-R2 complex, primary screen, cell-based, HEK293, calcium dye fluorescence, uHTS; CRF-induced calcium fluorescence; inhibition, % at 11.8 µM; 350,000 compounds, 0.59% hits;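 active = inhibition of the ligand-induced calcium signal above about 50% at the single tested concentration, limit read from the data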
MPTP block: mitochondrial permeability transition pore inhibitors, primary screen, biochemical, isolated mouse mitochondria, absorbance; Ca2+ swelling absorbance, 30 min; inhibition, % at 10 µM; 360,000 compounds, 1.4% hits;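 active = inhibition of 50% or more, scaled per plate between neutral and stimulator controls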
CRFBP-R2 agonist: agonists of CRF-BP/CRF-R2 complex, primary screen, cell-based, HEK293, calcium dye fluorescence, uHTS | CRF-binding protein / CRF receptor 2 complex (human) | activation, % at 13.2 µM | AID 588473, 2011 | 350,000 compounds, 0.46% hits | calcium dye fluorescence (FLIPR); percent of saturating CRF peptide response;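 active = activation of at least 50%, plus an integration ratio under a set limit after plate pattern correction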
NR3A LBD binder: binders of NR3A ligand-binding domain, primary screen, biophysical, differential scanning fluorimetry, uHTS | NR3A LBD differential scanning fluorimetry, Tm shift; 0% = protein alone, 100% = glycine-bound protein | Glutamate receptor ionotropic, NMDA 3A (GRIN3A) ligand-binding domain | 340,000 compounds, 2.5% hits | Tm shift relative to glycine control, % at 25 µM;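 active = melting temperature shift of at least 10% of the positive control shift, at one fixed dose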
TMEM16A inh: TMEM16A chloride channel inhibitors, primary screen, cell-based, HTS; HEK293 TMEM16A/YFP iodide influx fluorescence, ionomycin; normalized B-score (activity score, 25-100; higher = stronger inhibition) at 10 µM; Anoctamin-1 (Mus musculus), Q8BHY3; 310,000 compounds, 1.2% hits;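 active = ratio plate-corrected score three or more library SD toward inhibition, starting fluorescence score within five deviations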;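 note: score derived from kinetic fluorescence span divided by baseline fluorescence per well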
Target sequence (Q8BHY3 whole entry, looked up): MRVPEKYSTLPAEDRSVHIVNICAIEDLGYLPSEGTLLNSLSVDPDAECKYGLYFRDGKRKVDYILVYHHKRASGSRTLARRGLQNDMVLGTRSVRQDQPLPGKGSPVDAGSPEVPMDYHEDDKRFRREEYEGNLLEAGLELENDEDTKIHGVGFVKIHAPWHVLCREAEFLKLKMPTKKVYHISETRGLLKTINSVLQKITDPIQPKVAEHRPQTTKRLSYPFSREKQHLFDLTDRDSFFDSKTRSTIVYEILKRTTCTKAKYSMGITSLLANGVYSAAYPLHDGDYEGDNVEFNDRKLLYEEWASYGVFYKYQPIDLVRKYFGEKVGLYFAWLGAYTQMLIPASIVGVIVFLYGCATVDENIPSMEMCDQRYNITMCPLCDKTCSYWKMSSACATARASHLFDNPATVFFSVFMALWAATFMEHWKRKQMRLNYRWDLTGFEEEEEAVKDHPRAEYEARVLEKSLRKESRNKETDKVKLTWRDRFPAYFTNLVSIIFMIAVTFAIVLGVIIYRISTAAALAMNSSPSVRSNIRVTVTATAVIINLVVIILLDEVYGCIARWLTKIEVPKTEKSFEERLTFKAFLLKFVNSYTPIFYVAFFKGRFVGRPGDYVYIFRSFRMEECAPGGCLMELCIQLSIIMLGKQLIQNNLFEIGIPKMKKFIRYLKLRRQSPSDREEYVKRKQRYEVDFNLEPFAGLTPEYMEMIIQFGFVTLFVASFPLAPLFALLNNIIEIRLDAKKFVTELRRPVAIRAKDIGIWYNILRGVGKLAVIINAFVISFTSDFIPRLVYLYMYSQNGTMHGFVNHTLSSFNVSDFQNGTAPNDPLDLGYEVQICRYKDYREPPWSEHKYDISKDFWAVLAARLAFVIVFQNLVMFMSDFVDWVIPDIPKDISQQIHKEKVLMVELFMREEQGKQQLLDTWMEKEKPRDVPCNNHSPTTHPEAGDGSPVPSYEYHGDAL
ANO1 activ: TMEM16A chloride channel activators or potentiators, primary screen, cell-based, HTS | AID 623877, 2012 | Anoctamin-1 (Mus musculus), Q8BHY3 | HEK293 TMEM16A/YFP-H148Q/I152L, iodide quench fluorescence; active compounds read low | B-score at 10 µM | 340,000 compounds, 0.3% hits;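 active = fluorescence-ratio B-score plate-corrected deviation score at least 3 library SD below zero, with starting fluorescence score within 5 deviations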;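 note: channel opened by trigger with iodide after compound preincubation; score built on the fluorescence ratio of max minus min over baseline; more negative score means more quench and so TMEM16A activation or potentiation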
A number is an active result; – = inactive; · = not tested or not shown. Compounds with a hit are over-represented: about 5.1% of the library has one in this group of screens.

SMILES	CRFBP-R2 block	MPTP block	CRFBP-R2 agonist	NR3A LBD binder	TMEM16A inh	ANO1 activ
Cc1cccc(N2CC(C(=O)Nc3ccccc3N3CCOCC3)CC2=O)c1C (stereo unspecified)	–	–	–	–	·	–
Cc1ccc(NC(=O)C(C)OC(=O)c2ccc(NS(=O)(=O)c3ccc(F)c(F)c3)cc2)cc1 (stereo unspecified)	–	–	–	28	–	–
COc1ccc(/C=N\NC(=O)c2cc(O)c(O)c(O)c2)cc1COc1ccc(C(=O)OCC(C)C)cc1	–	–	–	77	–	–
Cc1ccc(C(=O)OCC(=O)N(CCc2ccccc2)Cc2ccccc2)cc1S(=O)(=O)N1CCOCC1	–	–	–	–	–	–
O=c1c2ccc(Cl)cc2nc(-c2cccc(C(F)(F)F)c2)n1O	–	–	69	–	–	–
O=C(NCc1cccs1)c1cc(-c2ccncc2)nc2ccc(Br)cc12	·	·	·	·	–	·
O=C(N/N=C/c1c[nH]c2ccccc12)C1COc2ccccc2O1 (stereo unspecified)	–	–	–	28	–	–
COc1ccc2nc(NC(=O)c3ccccc3O)sc2c1	–	–	–	–	–	–
CCOc1ccc(N/C=C/C(=O)c2ccc(OC)cc2)cc1	–	–	–	–	–	–
COc1cccc(-c2cnc3c(NC(C)=O)cc(-c4cc(OC)c(OC)c(OC)c4)cn23)c1	·	–	·	·	·	·
O=C(O)C1CCN(C(=O)CSc2nc3ccccc3s2)CC1	–	–	–	–	–	–
Cc1ccc(S(=O)(=O)NC(=O)COc2cc(C)ccc2C(C)C)cc1	–	–	–	–	–	–
C/C(=N/NC(=O)c1ccncc1)c1ccc(NC(=O)c2ccc(Cl)cc2Cl)cc1	–	–	–	–	–	–
COc1ccc(C(C(=O)NC(C)(C)C)n2c(=O)c(-c3cc4ccccc4[nH]3)nc3ccccc32)cc1 (stereo unspecified)	·	–	·	·	·	·
Cc1ccc(S(=O)(=O)Nc2ccc(Cl)cc2)cc1NC(=O)c1cc2c(s1)CCCC2	–	–	–	12	–	–
Cc1cc(=O)n2nc(N3CCC(C(=O)NCc4cccc(Br)c4)CC3)sc2n1	–	–	–	–	–	–
Cc1ccc(N=C2NC(=O)/C(=C\c3ccco3)S2)cc1	–	–	–	–	–	–
Cc1ccc(-n2c(SCC(=O)Nc3cc(S(=O)(=O)N4CCOCC4)ccc3Cl)nc3ccccc3c2=O)cc1	–	–	–	10	–	–
COc1ccc(NC(=O)c2cc3ccccc3cc2O)cc1	–	–	–	–	–	–
CC(=O)N(C(C)=O)c1cccc(N(Cc2ccccc2)Cc2ccccc2)c1	53.6	–	–	–	·	–
COc1ccc(/C=N/NS(=O)(=O)c2ccc(F)cc2)cc1COc1cc(F)ccc1[N+](=O)[O-]	–	–	–	11	–	–
CC1(C)CC2CC(C)(CN2S(=O)(=O)c2ccc(C(=O)Nc3cc(S(=O)(=O)N4CCOCC4)ccc3Cl)cc2)C1 (stereo unspecified)	–	–	–	–	–	-11.8
O=C(CSc1c(Cl)cccc1Cl)N1CCC(c2nc3ccccc3s2)CC1	–	–	–	–	100	–
C=CCN1C(=O)/C(=C2/Sc3ccc(OC)cc3N2CC)SC1=S	–	–	68.3	–	–	–
C=CCOc1ccc(/C=C/C(=O)Nc2ccc(C(=O)NC)cc2)cc1	–	–	–	24.5	–	–
SMILES	CRFBP-R2 block	MPTP block	CRFBP-R2 agonist	NR3A LBD binder	TMEM16A inh	ANO1 activ
Nc1ccc(C23CC4CC(CC(O)(C4)C2)C3)cc1	–	–	–	17	–	–
COc1cccc(-c2csc(NC(=O)Nc3ccccc3)n2)c1	–	–	–	32.3	–	–
CCOC(=O)C1CCCN(C(=O)/C(=C/c2ccco2)NC(=O)c2ccccc2)C1 (stereo unspecified)	–	–	–	–	–	–
CCNC(=O)C1CCCN(Cc2ccc3ccccc3c2Br)CC1 (stereo unspecified)	·	–	·	·	·	·
CCN(CC)C(=O)c1nc[nH]c1C(=O)O[C@@H](C)c1ccccc1	–	–	–	–	·	–
CCOC(=O)c1cn2nc(SCc3ccccc3)nc2nc1C	–	–	–	–	–	–
CCOC(=O)c1sc2nc(CSc3ccccc3)nc(N3CCC(C(N)=O)CC3)c2c1C	–	–	–	–	–	-5.8
O=C1/C(=C\c2cccc([N+](=O)[O-])c2O)SC(=S)N1Cc1ccccc1	77.0	–	–	–	100	–
O=C(c1ccc(F)cc1)C1CCN(C(=O)c2c(F)cccc2F)CC1	–	–	–	–	–	–
COC(=O)c1c(NC(=O)CCc2ccc(C)o2)sc(C)c1C	–	–	–	–	100	–
COc1ccc(/C=N/NC(=S)Nc2ccccc2)cc1COc1ccc(Br)cc1	–	–	–	11.4	–	–
COc1cc(NC(=NS(=O)(=O)c2ccccc2)c2ccccc2)ncn1	–	–	–	–	·	–
Cc1ccc2cc(CCNC(=O)c3cc4ccccc4o3)c(=O)[nH]c2c1C	–	–	–	–	–	–
O=C1NC[C@H](CCCCN2CCN(CC3CCCCC3)C(=O)C2=O)N(Cc2ccccc2)C1=O	·	–	·	·	·	·
CCOC(=O)c1cc(C#N)c(Oc2ccccc2OC)nc1-c1ccccc1	56.5	–	–	–	–	–
Cc1ccc(S(=O)(=O)c2cc3c(=O)n4ccccc4nc3n(Cc3ccco3)c2=N)cc1	–	–	66	–	–	–
C/C(CCC(=O)O)=N/Nc1ccc([N+](=O)[O-])cc1[N+](=O)[O-]	–	–	–	–	–	–

Source: PubChem BioAssay
